Assay outcomes deposited in PubChem BioAssay by several laboratories.
NOD2 RIPK2 PPI: blocks binding of human NOD2 to RIPK2. O43353. AID 624267. inhibition, % at 4.98 µM. CHO BLA complementation NOD2-RIPK2, CCF4 ratio. 0.38% of 360,000 active; in the data active means inhibition above about 21%;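 further: 0% = vehicle only and 100% = reference blocker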
TLR4 MyD88 comp: inhibitors of human TLR4-MyD88 binding. O00206+Q99836. HeLa CL3-4 TLR4/MyD88 BLA complementation, FRET ratio. inhibition, % at 8.4 µM. 0.18% of 200,000 active. AID 861; in the data active means inhibition above about 25%;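 further: 0% = vehicle and 100% = reference inhibitor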
GRK2 inh: human GRK2 inhibition via aptamer displacement. bead flow cytometry, FAM-aptamer displacement from GRK2. 0.59% of 330,000 active. inhibition of aptamer binding, % at 10 µM. P25098;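 active means inhibition of aptamer binding above 40%, roughly 3 SD of noise, on plates passing a quality check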;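 further: median bead fluorescence of bound FAM aptamer so fluorescent compounds give negative values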
TLR9-MyD88 block: TLR9-MyD88 interaction inhibition | inhibition, % at 4.98 µM | AID 504734 | Q9NR96+Q99836 | CHO BLA complementation TLR9-MyD88, CCF4 FRET ratio | 0.21% of 340,000 active;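 active means inhibition above the mean over all tested compounds plus 3 SD, cut at about 21% in these data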;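 further: 0% = DMSO only wells and 100% = clavulanate BLA inhibitor control wells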
ANO1 block: blocks the mouse calcium-activated chloride channel TMEM16A; HEK293 TMEM16A/YFP iodide influx fluorescence, ionomycin; normalized B-score (activity score, 25-100; higher = stronger inhibition) at 10 µM; AID 588511; 1.2% of 310,000 active; Q8BHY3;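 active means ratio plate-corrected score three or more library SD toward inhibition, starting fluorescence score within five deviations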;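 further: score derived from kinetic fluorescence span divided by baseline fluorescence per well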
ANO1 activ: activators or potentiators of mouse TMEM16A chloride channel; AID 623877; Q8BHY3; 0.3% of 340,000 active; B-score at 10 µM; HEK293 TMEM16A/YFP-H148Q/I152L, iodide quench fluorescence; active compounds read low;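 active means fluorescence-ratio B-score plate-corrected deviation score at least 3 library SD below zero, with starting fluorescence score within 5 deviations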;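 further: channel opened by trigger with iodide after compound preincubation; score built on the fluorescence ratio of max minus min over baseline; more negative score means more quench and so TMEM16A activation or potentiation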
GRK2 inh confirm: confirmation of human GRK2 inhibitors displacing RNA aptamer. bead-bound GRK2, FAM-aptamer displacement, flow cytometry. aptamer displacement, % at 10 µM. shares compounds with GRK2 inh. 4% of 2,000 active. AID 504451;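 active means aptamer displacement above 40%, near three times the noise of non-fluorescent compounds, on plates passing quality checks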;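 further: negative values mostly reflect intrinsic compound fluorescence rather than true enhancement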
Aptamer quench: fluorescent aptamer quenching in GRK2 counter-screen dose response | shares compounds with GRK2 inh | Fluorescent RNA aptamer beads, flow cytometry; active compounds read high | fluorescence change (kMESF span), kMESF (test concentration not listed) | 110 tested, under 10 active;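 active means compounds whose bead fluorescence drops by more than 37 kMESF across the dose range, marking them as dye quenchers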
FAM quench CP1: counter-screen for GRK2 aptamer inhibitors: fluorescent aptamer quenchers | Carboxyfluorescein RNA aptamer on beads, flow cytometry quenching; active compounds read low | fluorescence response (% of DMSO), % at 10 µM | 2,000 tested, under 10 active | shares compounds with GRK2 inh;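 active means compounds that quench the bead-bound fluorescent RNA probe, cutting fluorescence to under half of the solvent control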;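 further: counterscreen run without GRK2 so only probe quenching by compound is measured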
GRK2 confirm 2: confirmation of human GRK2 inhibitors binding RNA aptamer site. shares compounds with GRK2 inh. bead-bound GRK2, FAM-aptamer displacement, flow cytometry. inhibition of aptamer binding, % at 10 µM. 360 tested, under 10 active;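 active means inhibition of aptamer binding above 40%, about triple the noise seen with nonglowing compounds, on plates passing quality control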;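 further: negative values mostly come from compounds that fluoresce themselves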
FAM quench SP: counter-screen for GRK2 binding hits: quenchers of fluorescent RNA aptamer. shares compounds with GRK2 inh. carboxyfluorescein RNA aptamer beads, flow cytometry quenching; active compounds read low. fluorescence response vs DMSO, % at 10 µM. 360 tested, under 10 active. AID 588494;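 active means response vs DMSO under 50%, meaning signal dropped by over half, treated as fluorescence quencher; inconclusive means no clear call, values can overlap the other calls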;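 further: labelled aptamer on streptavidin beads without GRK2 as a quench counter-screen; 100% = bead fluorescence of DMSO wells and lower means quenching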
FAM quench DR: counter-screen for GRK2 aptamer binding inhibitors: aptamer fluorescence quenching | shares compounds with GRK2 inh | Bead-bound FAM RNA aptamer fluorescence quenching, flow cytometry; active compounds read low | fluorescence ratio to DMSO, % at 11.1 µM | 35 tested, under 10 active;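 active means compounds that dim the fluorescent label, raw bead signal shifting by over 33 units between lowest and highest dose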
The depositor's hits bear a star; i = inactive; ? = inconclusive; · = no result given. Hits are enriched below; roughly 2.2% of the tested compounds scored in any of these assays.

SMILES	NOD2 RIPK2 PPI	TLR4 MyD88 comp	GRK2 inh	TLR9-MyD88 block	ANO1 block	ANO1 activ	GRK2 inh confirm	FAM quench CP1	others
CCCCNC(=O)CNC(=O)c1nn(-c2ccc(OC)c(Cl)c2)c(=O)c2ccccc12	-3.6	·	0.0	3.3	i	i	4.3	101.1
CC1CCN(C(=O)c2[nH]cnc2C(=O)Nc2cccc(Cl)c2)CC1	-4.5	·	0.0	2.8	·	i	-3.8	102.9	Aptamer quench=-11.5
COc1ccccc1CNC(=O)C[C@H]1CC[C@@H]2[C@H](COC[C@H](O)CN2Cc2ccc3c(c2)OCO3)O1	12.1	·	·	·	·	·	·	·
COC(=O)c1sc2ncn(N)c(=O)c2c1C	·	·	42.0*	·	i	·	0.9	97.4
CCOc1ccc(NC(=O)c2cc3ccccc3cc2O)cc1	4.6	·	28.0	8.2	i	i	10.3	100.0
CN(C)CCCN(C(=O)CCSc1ccccc1)c1nc2cc3c(cc2s1)OCO3	6.3	-8.4	68.0*	-7.0	i	i	-9.5	101.5
Cc1ccc(S(=O)(=O)Nc2cc(Cl)c(O)c3ncccc23)cc1	10.5	·	55.0*	3.6	i	i	·	·	GRK2 confirm 2=-30.3;FAM quench SP=111.0
CN1CCOC(=O)/C1=N/Nc1cc(Cl)ccc1Cl	-4.7	8.6	57.0*	2.2	i	i	-5.6	96.4
CC[C@@]1(O)C(=O)OCc2c1cc1n(c2=O)Cc2cc3c(N)cccc3nc2-1	-1.4	·	4.0	1.0	i	i	·	·
CSc1ccccc1C(=O)C1CCCN(C(=O)c2ccc(N3CCOCC3)cc2)C1 (centres undefined)	-13.4	5.2	1.0	5.9	i	i	·	·
Cc1ccc(N2C(=O)N(CC(=O)Nc3ccc([N+](=O)[O-])cc3)C(=O)C2C)cc1 (centres undefined)	-2.4	·	100.0*	-8.5	i	i	·	·	GRK2 confirm 2=10.6;FAM quench SP=99.0
Cc1nc(N2CCN(C(=O)c3ccco3)CC2)c2c3c(sc2n1)CCCC3	-16.0	11.2	19.0	-2.5	i	i	-2.3	96.1
Cc1cc(=O)[nH]c(SCC(=O)NCc2ccco2)n1	-5.3	13.5	54.0*	-0.7	i	i	94.4*	99.1	Aptamer quench=2.1;FAM quench DR=100.0
CC(=O)c1cccc(NC(=O)CSc2nnc(C(C)N(C)C)n2Cc2ccccc2)c1 (centres undefined)	11.4	·	0.0	-3.9	i	i	·	·
COC(=O)Cc1c(O)ccn(C2CC2)c1=O	4.9	-8.6	75.0*	-5.0	i	i	-7.1	101.7
COc1ccc(C)cc1NC(=O)c1ccc2c(c1)C(=O)N(Cc1ccncc1)C2=O	-1.7	·	79.0*	3.6	·	i	1.7	95.0
CCOc1cc(N2CCOCC2)c(OCC)cc1NC(=O)c1cc(S(=O)(=O)N2CCOCC2)ccc1Cl	-11.1	·	·	-1.6	·	i	0.8	97.6
CC(CNC(=O)C1CCCN(S(=O)(=O)N2CCOCC2)C1)c1ccccc1 (centres undefined)	-2.8	·	0.0	4.9	i	i	·	·
O=C(CCSCCC(=O)NCc1ccccc1)NCc1ccccc1	7.0	-7.4	87.0*	-11.9	i	i	1.2	100.6
CCCCCc1cccnc1	-6.0	·	64.0*	0.8	i	i	-1.1	95.7
COc1ccccc1OCCC(=O)Nc1cccc(S(=O)(=O)N2CCOCC2)c1	1.7	·	97.0*	-9.2	·	i	0.0	101.4
CC(C)NC(=O)c1cc(C2CCCCN2S(=O)(=O)c2cccc3cccnc23)on1 (centres undefined)	-10.2	·	·	·	·	·	·	·
CCOC(=O)c1coc(C(=O)OCC)c1C(=O)OCC	-8.9	·	·	-0.2	·	i	·	·
COc1cccc(C(=O)C2CCCN(C/C=C/c3ccccc3OC)C2)c1 (centres undefined)	0.1	5.4	0.0	-7.0	i	i	·	·
Cc1ccccc1NC(=O)c1cccc(C(=O)Nc2ccccc2C)n1	-7.7	·	2.0	-4.6	i	i	·	·
SMILES	NOD2 RIPK2 PPI	TLR4 MyD88 comp	GRK2 inh	TLR9-MyD88 block	ANO1 block	ANO1 activ	GRK2 inh confirm	FAM quench CP1	others
COC(=O)c1cc2ccsc2n1CC(=O)Nc1ccc(N(C)C)cc1	2.5	2.2	0.0	2.9	i	i	·	·
N#CC1(NC(=O)CN2C(=O)c3ccc([N+](=O)[O-])cc3C2=O)CCCCC1	-3.3	·	2.0	-0.5	i	i	·	·
CCN1/C(=C/c2ccc3cc(C)ccc3[n+]2CC)Sc2ccccc21	17.3	16.0	55.0*	3.8	i	i	28.9	179.7
COc1ccc(NC(=O)CCCCCN2C(=O)[C@@H]3Cc4ccccc4CN3C2=O)cc1Cl	-2.9	·	0.0	-11.7	i	i	-0.2	99.0
COC(=O)c1cc(-c2ccc(Br)cc2)n[nH]1	-23.8	-2.5	54.0*	-0.1	i	i	3.2	95.7
CCOc1ccc(C(C)NC(=O)C2CCC2)cc1 (centres undefined)	-13.5	5.1	100.0*	-7.9	i	i	·	·	GRK2 confirm 2=-10.1;FAM quench SP=101.0
CC(C)C1CC(C(=O)Nc2ccccc2)C(=O)O1 (centres undefined)	-1.4	·	1.0	0.5	i	i	·	·
Cc1cc(C)c2nc3sc(=Cc4ccc(-c5ccccc5C(=O)O)o4)c(=O)n3c2c1	6.2	·	·	·	·	·	·	·
Fc1ccc(NC(=S)Nc2cccnc2)cc1	1.2	4.8	3.0	3.3	i	i	·	·
